The list is not random: actives were taken first. Their share in the collection is about 3.2%.
CDK5 p35 inh: CDK5/p35 (human) kinase inhibition; Recombinant CDK5/p35, ADP-Glo luminescence, 60 min; Q00535+Q15078; inhibition, % at 10 µM; actives 0.01% (n = 330,000);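 active = highest replicate inhibition of at least 50% and at least 75% of replicates reaching 50%; inconclusive = only one of the two criteria met; inactive = both criteria failed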;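 also: plate controls were DMSO neutral control for no effect and GW8510 at 10 µM for full effect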
dFosB act: activators of mouse delta FosB homodimer; P13346; purified delta FosB, TAMRA-CDK5 oligo fluorescence polarization; percent of positive-control signal above neutral wells; activation, % at 25 µM; actives 0.99% (n = 340,000); AID 493131;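 active = mean activation above about 17%, with every replicate also reaching it, limit read from the data, passing the limit was not always enough; inconclusive = only one of the two conditions met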
Rtt109 HAT inh: inhibitors of Candida albicans Rtt109/Vps75 histone acetyltransferase. purified Rtt109/Vps75, ThioGlo CoA-SH fluorescence, 4 h. inhibition, % at 34.9 µM. actives 0.16% (n = 330,000). Q5AAJ8;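 active = inhibition of at least 50% in every replicate; inconclusive = best replicate reaches 50% inhibition but some replicates fall short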
Target sequence (Q5AAJ8 whole entry, looked up): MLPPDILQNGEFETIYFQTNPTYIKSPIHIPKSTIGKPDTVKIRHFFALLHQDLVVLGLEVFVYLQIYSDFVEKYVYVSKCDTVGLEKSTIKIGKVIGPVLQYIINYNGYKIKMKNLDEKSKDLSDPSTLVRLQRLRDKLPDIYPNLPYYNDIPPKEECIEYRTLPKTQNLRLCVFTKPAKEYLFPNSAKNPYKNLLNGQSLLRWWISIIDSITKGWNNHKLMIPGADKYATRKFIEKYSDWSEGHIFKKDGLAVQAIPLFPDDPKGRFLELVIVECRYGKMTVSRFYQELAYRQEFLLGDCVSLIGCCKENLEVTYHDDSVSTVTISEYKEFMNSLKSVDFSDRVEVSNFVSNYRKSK
SMARCA2 act: activators of SMARCA2 function. actives 1% (n = 370,000). AID 652017. MG213 cells, MMTV-luciferase reporter, dexamethasone, overnight. activation, % at 9.1 µM; in the data active = activation above about 7.8%;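 also: 0% = vehicle wells and 100% = reference activator wells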
esBAF inh: blocks esBAF chromatin remodeling in mouse ES cells; actives 2% (n = 350,000); reporter increase, % at 12.5 µM; Bmi1-luciferase knock-in reporter, 24 h; 100% = twice the neutral-well signal; AID 602393; in the data active = activation above about 40%; inconclusive = no clear call, values can overlap the other calls;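 also: 0% = median of the plate's neutral control wells and 100% = double that signal; a rise in the Bmi1 reporter signal indicates esBAF inhibition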
DYRK1A inh: blocks rat Dyrk1A kinase activity. Q63470. ADP-Glo luminescence, NFATc1 peptide. inhibition, % at 12.5 µM. actives 0.43% (n = 310,000). AID 504441; in the data active = inhibition above about 50%;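 also: plate controls were vehicle with enzyme for no effect and no enzyme for full effect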
* = called active by the depositor; ? = inconclusive; nt = no result given.

SMILES	CDK5 p35 inh	dFosB act	Rtt109 HAT inh	SMARCA2 act	esBAF inh	DYRK1A inh
O=C(O)c1ccc(N/N=C/C2=Cc3ccccc3OC2)cc1	-3.1	2.1	27.5	0.5	80.8*	29.0
COc1cccc(-c2ccc3c(c2)[C@H]2[C@H](CCN2S(=O)(=O)c2ccccc2OC)[C@@H](CO)N3C)c1	nt	nt	nt	nt	-2.5	nt
COc1ccc(CNC(=O)Cn2cccc2C(=O)c2ccccc2)cc1	-0.9	-3.2	-0.5	-1.0	53.0*	-6.3
O=C(Cc1ccncc1)NCC[C@H]1CC[C@@H](NC(=O)Nc2ccc(Cl)cc2)[C@H](CO)O1	nt	nt	nt	nt	-2.4	nt
CC(=O)N(C)C[C@@H]1Oc2ncc(-c3cccc(F)c3)cc2C(=O)N([C@H](C)CO)C[C@H]1C	nt	nt	nt	nt	1.9	nt
C[C@@H]1CN([C@H](C)CO)C(=O)CCCn2cc(nn2)CO[C@@H]1CN(C)S(=O)(=O)c1ccc(Cl)cc1	nt	nt	nt	nt	1.8	nt
Clc1ccccc1OCCn1cnc2ccccc21	0.0	-5.3	4.6	0.1	51.2*	-0.6
O=C(C[C@H]1CC[C@@H]2[C@H](COC[C@H](O)CN2Cc2ccccc2)O1)NCc1ccccc1Cl	nt	nt	nt	nt	-3.5	nt
COc1ccccc1-c1ccc2n(c1=O)C[C@H]1[C@H](CO)[C@@H](C(=O)N(C)C)N(CC3CCOCC3)[C@@H]21	nt	nt	nt	nt	-0.8	nt
CCCCc1ccc(NC(=O)C2CCCC2)cc1	-7.1	-5.2	5.5	7.8*	nt	nt
Cn1cnc(S(=O)(=O)N[C@H]2C=C[C@@H](CC(=O)NCC3CC3)O[C@H]2CO)c1	nt	nt	nt	nt	-0.7	nt
COc1ccc(Oc2nnc(C)c3ccccc23)cc1	1.6	-15.9	nt	0.1	49.8*	-0.4
Nc1ccc2oc(-c3ccccc3Cl)cc(=O)c2c1O	0.1	-9.6	0.1	6.1	59.7*	-4.9
CCCNC(=O)C[C@@H]1CC[C@@H]2[C@@H](COc3ccc(NC(=O)Nc4ccccc4)cc3C(=O)N2C)O1	nt	nt	nt	nt	-2.5	nt
Cc1nn(C(=O)CNC(=O)c2ccccc2)c(C)c1C	0.2	6.2	-9.7	-3.3	nt	6.4
Cc1ccc(/C=N/Nc2ccnc3cc(Cl)ccc23)c(C)c1	-1.7	49.4*	-4.9	-2.5	nt	0.8
COc1ccc(C(=O)Nc2cccc(NC(C)=O)c2)cc1	nt	nt	nt	5.4	25.4	nt
Cc1nc(SCc2nc3ccccc3[nH]2)c2oc3cc([N+](=O)[O-])ccc3c2n1	-1.8	2.8	-9.4	1.3	49.0*	-4.6
O=C(C[C@@H]1C[C@@H]2c3cc(NC(=O)C4CCC4)ccc3O[C@@H]2[C@H](CO)O1)NCc1cc(F)ccc1F	nt	nt	nt	nt	-5.1	nt
CCOC(=O)c1nn(-c2ccc(C)cc2)cc1C(=O)c1ccccc1	-1.2	2.5	0.9	3.5	78.5*	6.6
Cc1ccc(C)c(N2CCN(C(=O)CCc3nc(-c4ccccc4Br)no3)CC2)c1	-2.5	-8.8	0.6	1.8	43.2*	-1.4
Oc1ccccc1/C=N/Nc1nc2ccccc2o1	-8.5	6.0	-5.4	-5.1	-46.8	0.6
Cc1occc1C(=O)Nc1sc2c(c1C(N)=O)CCCCC2	-0.6	1.4	nt	4.0	47.2*	-0.8
COc1cccc2sc(N(CCN(C)C)C(=O)/C=C/c3cccs3)nc12	-1.8	-6.0	4.6	6.0	nt	nt
O=C(CCCc1ccccc1)NC12CC3CC(CC(C3)C1)C2	-0.2	-6.7	14.6	6.3	54.2*	14.4
SMILES	CDK5 p35 inh	dFosB act	Rtt109 HAT inh	SMARCA2 act	esBAF inh	DYRK1A inh
C/C(=N\NC(=O)c1ccc2c(c1)OCO2)c1ccc(C(=O)O)s1	1.6	-0.4	0.3	3.7	nt	-4.4
O=C(Nc1ccc2oc(-c3ccccc3F)nc2c1)c1ccccc1F	-0.6	-5.9	-4.5	1.8	84.9*	-0.1
COc1ccc(NC(=O)c2cc(C(C)C)on2)c(OC)c1	0.2	-3.7	3.7	2.8	50.5*	-3.6
COc1cc(O)c(C(=O)/C=C/c2ccccc2)c(OC)c1	-0.1	-2.0	-9.5	5.5	53.1*	8.7
O=C(Nc1ccc(N2CCN(C(=O)c3ccccc3)CC2)cc1)c1ccc([N+](=O)[O-])o1	0.1	-11.5	33.5	-4.8	nt	-0.8
Cc1ccsc1/C=N/N1CCN(c2ccccc2)CC1	0.9	5.3	-8.3	3.6	48.5*	-4.7
CCS(=O)(=O)N1Cc2ccccc2CC1C(=O)Nc1ccc(C)cc1 (stereo unspecified)	2.2	3.4	0.9	4.2	48.8*	2.1
COC(=O)Cc1c(C)nc2nc(-c3ccc(OC)cc3)[nH]n2c1=O	-0.4	1.0	-11.3	-0.5	3.6	4.8
